Hit rate of the full screen: of about 370,000 compounds, about 3,300 (0.89%) were called active. The sample holds actives, similar compounds and a random draw of the others, so the mix is not that of the screen. Values without a mark were called inactive.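 Rule for the calls: active = activation above the mean of all tested compounds plus 3 SD, computed per campaign excluding outliers beyond control limits (cut at about 13% in these data); inactive = the rest.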
Target: Kallikrein-7 (Homo sapiens) (UniProt P49862)
Sequence (P49862 whole entry, looked up): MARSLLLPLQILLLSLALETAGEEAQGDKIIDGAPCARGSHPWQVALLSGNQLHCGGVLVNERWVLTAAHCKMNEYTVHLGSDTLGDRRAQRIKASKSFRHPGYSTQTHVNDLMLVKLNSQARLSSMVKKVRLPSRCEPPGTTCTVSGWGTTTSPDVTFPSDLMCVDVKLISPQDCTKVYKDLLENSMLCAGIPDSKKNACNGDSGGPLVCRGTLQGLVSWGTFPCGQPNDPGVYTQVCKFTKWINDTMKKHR
Assay: proKLK7 zymogen activators, primary screen, biochemical, fluorescence intensity (AID 652039)
Conditions: purified proKLK7, EDANS-DABCYL substrate fluorescence; at 7 µM; hits give high values; 100% is mature enzyme control, 0% vehicle

Row | Compound | activation
1 | CCc1nnc(NC(=O)CSc2nc3ccccc3c(=O)n2CCCOC)s1 | 0.09%
2 | Cc1cc(C(=O)OCC(=O)NCc2ccco2)c(C)n1-c1ccccc1 | 0.45%
3 | COCc1cc(C)nc(SCC(=O)Nc2cccc(C)c2)c1C#N | 0.51%
4 | Cc1cccc(C)c1NC(=O)C(c1ccccc1)N1CC(=O)Nc2ccccc21 (configuration not stated) | 16.4% (active)
5 | COC(=O)C1=CN(C)C=C(C(=O)OC)C1c1ccc(Cl)cc1Cl | 0.08%
6 | CCOC(=O)c1c(NC(=O)NC(C)(C)C)sc2c1CCN(C)C2 | 0.12%
7 | CCCC[C@H]1C2CC(OC(=O)NCc3ccccc3)C(C2)[C@H]2CCCCN21 (some centres not stated) | 0.07%
8 | CCN(CC)C(=O)CC[C@@H]1CC[C@]2(CCCN(S(=O)(=O)C3CCCCC3)C2)O1 | -0.08%
9 | O=C(CSc1nc2ccccc2s1)N=Nc1c(O)[nH]c2ccccc12 | 0.68%
10 | CN(C(=O)C1CCOC1)c1nnc(-c2cccnc2)s1 (configuration not stated) | 1.7%
11 | CC(C)Nc1ncnc2c1nnn2Cc1ccccc1 | 0.3%
12 | CCOC(OCC)c1ccc(/C=C\c2nccc(N)n2)cc1 | 47.7% (active)
13 | COCC(=O)Nc1nnc(COc2ccccc2)s1 | 20.2% (active)
14 | COC(=O)c1ccc(C(=O)OC)c(NC(=S)N2CCCCC2)c1 | -1.87%
15 | COc1cc(/C=N/N=C(\N)c2nonc2N)cc(OC)c1OC | 0.13%
16 | COc1ccc(-n2c(SCC(=O)Nc3ccc(C)c(Cl)c3)nc3ccccc3c2=O)cc1 | -0.5%
17 | Cc1ccccc1NC(=O)COC(=O)c1ccc(Sc2ncn[nH]2)c([N+](=O)[O-])c1 | 0.34%
18 | c1cc(-c2ccc3[nH]ccc3c2)n2ccnc2c1 | 3.83%
19 | O=C(Nc1ccccc1)N1CCN(Cc2nc3ccccc3c(=O)[nH]2)CC1 | 0.5%
20 | CN1CCCc2cc(C#N)c(=O)[nH]c21 | 60% (active)
21 | O=C(c1ccncc1)N1CC[C@H]2[C@H](CCCN2Cc2ccc(F)cc2)C1 | 0.94%
22 | C=CCOc1ccc(/C=C/C(=O)OCC(=O)NCC2CCCO2)cc1 (configuration not stated) | -1.06%

Row | Compound | activation
23 | Cn1nc(-c2ccc(Cl)cc2)c2cc(C(=O)NCc3ccco3)sc21 | -17.3%
24 | N#Cc1nc(-c2cccc3ccccc23)oc1N | 56.1% (active)
25 | CC(=O)c1cc(-c2ccc3ccccc3c2)c(=O)n2c1CCC2 | 0.82%
26 | COC(=O)C1=C(C(=O)c2ccc(C)cc2)C(c2ccccc2)n2nnnc2N1 (configuration not stated) | -0.19%
27 | Cc1ccc(C(=O)C2CCN(CC(=O)NCCC(C)C)CC2)cc1 | 1.04%
28 | CC(C)(C)C(=O)Nc1cccc(-c2ccc[nH]2)n1 | 0.15%
29 | Cc1cccc(C)c1NC(=O)COC(=O)c1c(C)nn(-c2ccccc2)c1C | 0.05%
30 | COCCCNC(=O)/C(C#N)=C/c1c(N2CCCCCC2)nc2ccccn2c1=O | 8.31%
31 | CCC(=O)Nc1c(S(=O)(=O)c2ccccc2)c2nc3ccccc3nc2n1Cc1ccccc1 | -55%
32 | FC(F)(F)c1cccc(Cn2ccc3ccc(-c4ccc5ccn(Cc6ccccc6)c5c4)cc32)c1 | -1.25%
33 | O=C(c1ccccc1)c1ccc(-c2ccccc2C(=O)NC2CCCCN(Cc3ccc(Cl)cc3)C2=O)cc1 (configuration not stated) | -0.04%
34 | COC(=O)C12C=C3CC(c4ccccc4)=C3C(=O)N1Cc1[nH]c3ccccc3c1C2 (configuration not stated) | -0.28%
35 | CN(C)c1ccc(NC(=O)NC2CCCCN(Cc3ccc(Cl)cc3)C2=O)cc1 (configuration not stated) | 0.67%
36 | COc1ccc(-c2cc(-c3nnc(SCc4ccc([N+](=O)[O-])cc4)n3N)[nH]n2)cc1 | 0.29%
37 | C=CCN1C(=O)[C@@H](CC(=O)N2CCN(C(=O)OCC)CC2)[C@]2(C(=O)OCC)CCCCC/C=C/12 | 0.05%
38 | O=C(NC1CCCCN(Cc2ccc(Cl)cc2)C1=O)c1ccc(Br)cc1 (configuration not stated) | -0.15%
39 | COC(=O)c1cccc(Cn2ccc3ccc(-c4ccc5ccn(C(=O)c6ccccc6C)c5c4)cc32)c1 | -10.5%
40 | Cc1ccc(-c2noc(-c3ccccc3C(=O)NCC3CCCO3)n2)cc1 (configuration not stated) | 0.54%
41 | Cc1ccc(OCC(=O)Nc2ccc3oc(=O)ccc3c2)cc1C | 0.37%
42 | COC(=O)c1cccc(Cn2ccc3ccc(-c4ccc5ccn(C(=O)C6CCCCC6)c5c4)cc32)c1 | -4.23%
43 | CC(C)CNS(=O)(=O)CC1NCCc2ccccc21 (configuration not stated) | -0.37%
44 | COc1ccc(Cn2ccc3ccc(-c4ccc5ccn(Cc6ccccc6C)c5c4)cc32)cc1 | -0.6%

Row | Compound | activation
45 | CCn1c(=N)c(S(=O)(=O)c2ccc(F)cc2)cc2c(=O)n3ccccc3nc21 | 3.21%
46 | COCc1cc(=O)oc2cc(NS(=O)(=O)c3ccc(C)cc3)ccc12 | 15.2% (active)
47 | Cc1nc2ccccc2cc1O | 41.8% (active)
48 | CCOC(=O)[C@]12CCCC=C1N(Cc1ccc(OC)cc1)C(=O)[C@@H]2CC(=O)NCc1cccs1 | -0.38%
49 | Cc1ccc(Cn2cc(COC(=O)N(C)Cc3ccccc3)nn2)cc1 | 0.39%
50 | COc1cccc(OCc2cc(/C=N/NC(=O)c3nc(Cl)c(Cl)c(N)c3Cl)ccc2OC)c1 | 48.2% (active)
51 | CC(C)N1CCCCC(NC(=O)c2ccc3ccccc3c2)C1=O (configuration not stated) | 0.11%
52 | CN(C)Cc1cn(-c2ccc(-c3noc4c3C(=O)N(CC(=O)N3CCOCC3)CC4)cc2)nn1 | -0.76%
53 | Cc1ccc(-n2c(SCC(=O)Nc3cccc4ccccc34)nnc2-c2ccccn2)cc1 | -0.1%
54 | CN(CCc1ccccc1)C(=O)Cn1nc(-c2ccccc2)ccc1=O | -0.3%
55 | COc1cc2c(cc1O)C(SC)=NC(C)(C)C2 | -0.65%
56 | CCOc1ccc(N(CC(=O)Nc2c(C)n(C)n(-c3ccccc3)c2=O)S(=O)(=O)c2ccc(Cl)s2)cc1 | -0.38%
57 | CN(CCc1ccccn1)C1CCCN(S(=O)(=O)c2ccccc2Cl)C1 (configuration not stated) | 0%
58 | COC(=O)[C@H](C(C)C)N(CCCc1cn(Cc2ccccc2)nn1)S(=O)(=O)c1ccc(F)cc1Br | -0.13%
59 | COc1cc2c(cc1OC)C(C(C)C)=NC(C)(C)C2 | 85.2% (active)
60 | CC(C)(C)C(=O)N1CCC[C@@]1(CO)C(=O)O | 0.12%
61 | COC(=O)c1ccc(C2C3=C(Nc4nnnn42)c2ccccc2OC3)cc1 (configuration not stated) | 30.4% (active)
62 | Cc1ccc(S(=O)(=O)Nc2ccc(F)c(S(=O)(=O)N3CCOCC3)c2)cc1 | -0.78%
63 | COC(=O)[C@H](C(C)C)N(CCc1cn(Cc2ccccc2)nn1)S(=O)(=O)c1ccc(F)cc1Br | 0.93%
64 | N#CC1=C(N)Oc2c(sc3ccccc23)C1c1ccco1 (configuration not stated) | 15% (active)
65 | Cc1ccccc1Nc1c(-c2ccccc2)nc2ncccn12 | 0.74%
66 | COc1ccc(-c2cn3cccnc3n2)cc1 | 73.9% (active)

Row | Compound | activation
67 | COC(=O)C[C@@H]1CC[C@@H]2[C@@H](COc3ccc(NC(=O)Nc4ccc(F)c(F)c4)cc3C(=O)N2C)O1 | 0.06%
68 | Cc1nc2cccnc2nc1C | -0.19%
69 | Cc1cc(N2CCOCC2)nc2ccc(NC(=S)N3CCN(Cc4ccccc4)CC3)cc12 | 16.8% (active)
70 | Cc1cccn2c(=O)c3cc(C(=O)NCCN4CCOCC4)c(=N)n(Cc4cccnc4)c3nc12 | 32.9% (active)
71 | Cc1ccc(-c2nn(-c3ccccc3)cc2/C=C/C(=O)Nc2cccc(S(N)(=O)=O)c2)cc1 | 302% (active)
72 | N[C@@H](Cc1ccccc1)C(=O)N1CCC[C@@H]1C(=O)N1CCC2CCN(S(=O)(=O)c3ccccc3)CC21 (some centres not stated) | 0.77%
73 | CCOC(=O)C1=C(CC)OC(N)=C(C#N)C1c1ccc(F)cc1F (configuration not stated) | -0.17%
74 | Clc1ccc(-c2cccc3nccn23)cc1 | 25% (active)
75 | COc1ccc(N2CCN(CCNS(=O)(=O)c3ccc(C(C)(C)C)cc3)CC2)cc1 | 0.49%
76 | CCC(c1ccc(NC(=O)OC(C)(C)C)cc1)c1cc(OC)cc(OC)c1 (configuration not stated) | 1.16%
77 | O=C(NCC1COc2ccccc2O1)c1ccc(NC(=O)c2cc(F)ccc2F)cc1 (configuration not stated) | 1.38%
78 | COC(=O)[C@]12C[C@H](CC(=O)NCCc3ccccc3OC)C(=O)N(Cc3ccco3)C1=C[C@H](C(C)C)O[C@@H]2C1CC1 | 0.66%
79 | O=S1(=O)c2ccc(Br)cc2OC[C@@H](Cc2ccccc2)N1Cc1cn(Cc2ccco2)nn1 | 0.26%
80 | COc1ccc(Cn2cc(COC(=O)N(C)Cc3ccccc3)nn2)cc1 | 0.16%
81 | COC(=O)C1CN(CC(C)C)CCS(=O)(=O)N1Cc1ccc(F)cc1 (configuration not stated) | 0.05%
82 | CCn1c(SCC(C)=O)nc2sc3c(c2c1=O)CCCC3 | 0.36%
83 | CNC(=O)COC(=O)c1cc(-c2ccc(OC)cc2)nc2ccccc12 | 113% (active)
84 | COc1ccc2c(c1)CCc1cn3ncc(C#N)c3nc1-2 | 47% (active)
85 | O=c1oc2cc(O)ccc2cc1-c1ccc(F)cc1 | 57.7% (active)
86 | CCOC(=O)[C@@]12CCC3=C1N(CCC3)C(=O)[C@H](CC(=O)N1CCN(C(=O)c3ccco3)CC1)C2 | 0.06%
87 | COC(=O)C1CN(Cc2ccc(F)cc2)CCS(=O)(=O)N1Cc1ccc(Cl)cc1 (configuration not stated) | -0.13%

Source: PubChem BioAssay AID652039 (The Scripps Research Institute Molecular Screening Center, 2013)
